Sampled rows, rich in hits. Any-hit rate of the full collection: about 10%.
HP1b chromo inh: blocks HP1-beta chromodomain binding to methylated histone tails | P83916 | AlphaScreen HP1-beta / biotin-H3K9me3 peptide binding | Potency, µM (series often up to 114 µM), for inactives: at the top dose activity change, negative = inhibition, most hits filed as inhibitors | 390,000 tested, 0.56% active | AID 540317; also: potency is read from the fitted curve at half-maximal effect; nearly all actives have a fitted effect of over 70% in size
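HP1-beta protein (50 nM final) preincubated 30 min at room temperature with biotinylated H3(1-18)K9me3 peptide (50 nM) in PBS pH 7.4, 0.01% Tween-20, then compound added for 30 min. AlphaScreen streptavidin donor/nickel chelate acceptor beads (10 ug/mL final), 30 min dark, luminescence read.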
CtBP-E1A blk: inhibitors of CtBP/E1A interaction; activity change, % (test concentration not listed); 340,000 tested, 0.49% active; AID 651724; AlphaScreen GST-E1A/His-CtBP binding, 1536-well; active compounds read low; in the data active = activity change below about -65%; inconclusive = mostly about -30% to -63%; also: % is scaled to controls: 0 for no effect and ±100 for the full control effect
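Protein mix (5X: 125 nM each GST-E1A, His-CtBP) was incubated with pinned compound 2 h at 37 deg C in dark, in 50 mM Tris pH 8.0 buffer with 300 mM NaCl. Glutathione donor and nickel acceptor beads followed; AlphaScreen signal read after 1 h.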
Six1-Eya2 blk: inhibitors of human Six1/Eya2 interaction; Q15475+O00167; AlphaScreen GST-Six1/His-Eya2 binding, biochemical; active compounds read low; activity change, % (no concentration beside the values); 360,000 tested, 0.56% active; AID 651725; in the data active = activity change below about -65%; inconclusive = mostly about -30% to -63%; also: % is scaled to controls: 0 for no effect and ±100 for the full control effect
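AlphaScreen luminescence read after one hour at 37 °C in darkness. Pin-transferred compounds met GST-Six1 and His-Eya2 protein (5X stock 250 nM/500 nM) plus glutathione donor and Ni-chelate acceptor beads (5X, 50 ug/mL).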
JMJD2A Tudor: blocks the human JMJD2A Tudor domain | 390,000 tested, 4.4% active | AlphaScreen JMJD2A-Tudor / H3K4me3 peptide binding | Potency, µM (top dose mostly 114 µM), without a hit: at the top dose activity change, negative = inhibition, hits mostly inhibitors; also: potency is read from the fitted curve at half-maximal effect; % is scaled to controls: 0 for no effect and ±100 for the full control effect; nearly all actives have a fitted effect of over 50% in size
G9a block: blocks human histone lysine methyltransferase G9a; Q96KQ7; G9a H3K9 monomethylation, AlphaScreen, 2 h; Potency, µM (series often up to 102 µM), without a hit: top-dose activity, negative = inhibition, hits mostly inhibitors; 350,000 tested, 8.8% active; also: potency is read from the fitted curve at half-maximal effect; % is scaled to controls: 0 for no effect and ±100 for the full control effect; nearly all actives have a fitted effect of over 75% in size
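Readings reflect AlphaScreen signal from monomethyl-H3K9 antibody detection. HMT at 20 nM; substrate b-H3K9 500 nM; cofactor SAM 20 uM; 2 h RT reaction; compounds tested as titrations in qHTS with 15 min preincubation.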
BAZ2B inh: BAZ2B (human) inhibition. Q9UIF8. AlphaScreen BAZ2B-H3K14Ac peptide displacement. Potency, µM (titrated, usually from 114 µM), inactives show at the highest dose activity change, negative = inhibition, hits mostly inhibitors. 360,000 tested, 4.4% active. AID 504333; also: potency is read from the fitted curve at half-maximal effect; % is scaled to controls: 0 for no effect and ±100 for the full control effect; nearly all actives have a fitted effect of over 60% in size
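Compounds, titrated to a top concentration of 110 uM, were incubated 30 min at room temperature with preformed BAZ2B/acetyl-K14 H3 peptide complex (50 nM each). Proximity signal was measured by AlphaScreen after 20 min with beads.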
* marks the source's active call; other numbers are inactive results; [ ] = another dose, or the depositor's remark. Unless noted, calls follow the shape of the dose curve; as a rule, active = well fitted inhibition curve with a large enough effect; inconclusive = small, poorly fitted or top-dose-only effect; inactive = no such curve, though single readings can be large or run the other way.

How did O=C(Cn1c(/C=C/c2ccccc2)nc2ccccc21)Nc1ccc(F)cc1 do in these assays?
HP1b chromo inh: 16%; CtBP-E1A blk: 4; Six1-Eya2 blk: 3; JMJD2A Tudor: 50µM*; G9a block: 28%[59 µM]; BAZ2B inh: -3%

What do the screens show for `CCc1ccc(-n2cc(-c3ccc(F)cc3)[n+]3c2SCCC3)cc1`?
HP1b chromo inh: -10%; CtBP-E1A blk: -15; Six1-Eya2 blk: -9; JMJD2A Tudor: -17%; G9a block: -7%; BAZ2B inh: 0%

How did CCC(=O)Nc1nc2ccc(NC(=O)COc3ccccc3)cc2s1 do in these assays?
HP1b chromo inh: 36%; CtBP-E1A blk: 5; Six1-Eya2 blk: 6; JMJD2A Tudor: -1%; G9a block: 79µM*; BAZ2B inh: -17%

Results for COc1cc(OC)c(NC(=O)c2oc3ccc4c(c3c2C)C(=O)CC(C)(C)O4)cc1Cl ?
HP1b chromo inh: 48%; JMJD2A Tudor: 3%; G9a block: 0%[59 µM]; BAZ2B inh: -16%

Results for COc1ccc(F)cc1S(=O)(=O)NCC(c1ccco1)S(=O)(=O)c1cccs1 (stereo unspecified) ?
HP1b chromo inh: 0%; JMJD2A Tudor: -13%; G9a block: 5%[59 µM]; BAZ2B inh: -15%

What do the screens show for `Cc1ccc(NC(=O)CN(C)CC(=O)Nc2cccc(F)c2)cc1S(=O)(=O)N1CCCCCC1`?
HP1b chromo inh: inconclusive; CtBP-E1A blk: 2; Six1-Eya2 blk: 2; JMJD2A Tudor: 18µM*; G9a block: 5.6µM*; BAZ2B inh: 50µM*

Results for CCOc1ccccc1-c1nnc2n1N=C(c1cccc(OC)c1)CS2 ?
JMJD2A Tudor: -32%

How did COc1ccc2cc(/C=C/C(=O)c3ccco3)c(Cl)nc2c1 do in these assays?
G9a block: 50µM*; BAZ2B inh: 3%

What do the screens show for `COc1ccc(S(=O)(=O)NCCc2nnc3ccc(SCC(=O)Nc4cc(C)cc(C)c4)nn23)cc1`?
HP1b chromo inh: 29%; JMJD2A Tudor: -13%; G9a block: -6%[59 µM]; BAZ2B inh: -16%

What do the screens show for `O=S(=O)(Nc1cccc(F)c1)c1ccc2[nH]c3c(c2c1)CCCCC3`?
HP1b chromo inh: inconclusive; JMJD2A Tudor: inconclusive; G9a block: inconclusive; BAZ2B inh: -27%[57.1 µM]

How did CCc1cccc(-n2c(=O)c3cccnc3n2CC(=O)NCc2ccccc2)c1 do in these assays?
HP1b chromo inh: 82%; JMJD2A Tudor: 15%; G9a block: 29%[59 µM]; BAZ2B inh: 32%

Results for COc1ccc(OCC(=O)NS(=O)(=O)c2ccc(Cl)cc2)cc1 ?
HP1b chromo inh: 34%; CtBP-E1A blk: 6; Six1-Eya2 blk: 3; JMJD2A Tudor: -3%; G9a block: 17%[59 µM]; BAZ2B inh: 1%

Results for Cc1ccc(N=Cc2cc(Br)cc(Cl)c2O)cc1 ?
HP1b chromo inh: 50%; CtBP-E1A blk: 4; Six1-Eya2 blk: -3; JMJD2A Tudor: -7%; G9a block: 0%; BAZ2B inh: 2%

Results for C#CCOCCOCCOCCNc1nc(N2CCN(C(=O)CCCCCCCCCCNC(=O)[C@@H](CCSC)n3cc(CCO)nn3)CC2)nc(N2CCN(C(=O)CCCCCCCCCCNC(=O)[C@H](CO)n3cc(CCCCCN)nn3)CC2)n1 ?
HP1b chromo inh: inconclusive; CtBP-E1A blk: -2; Six1-Eya2 blk: -13; JMJD2A Tudor: 79µM*; G9a block: -11%[2.33 µM]; BAZ2B inh: inconclusive

Results for COc1cc(/C=C2\C(=O)NN(c3ccccc3)C2=O)cc([N+](=O)[O-])c1O ?
HP1b chromo inh: inconclusive; CtBP-E1A blk: -2; Six1-Eya2 blk: -14; JMJD2A Tudor: 89µM*; G9a block: 16µM*; BAZ2B inh: 56µM*

Results for COc1ccc(C2/C=C\CN(S(=O)(=O)c3ccc(C)cc3)C(C)C(=O)N2Cc2ccc(F)cc2)cc1 (stereo unspecified) ?
HP1b chromo inh: 25%; JMJD2A Tudor: -20%

Results for FC(F)c1nc2ccccc2[nH]1 ?
HP1b chromo inh: 23%; CtBP-E1A blk: -25; Six1-Eya2 blk: 11; JMJD2A Tudor: -8%; BAZ2B inh: 40µM*

Results for Cc1cc(C)c(NC(=O)CN(C)S(=O)(=O)c2ccc3c(c2)CCC(=O)N3)c(C)c1 ?
HP1b chromo inh: 39%; JMJD2A Tudor: -7%; G9a block: 7%[59 µM]; BAZ2B inh: -13%

How did C=CCc1cccc(Cl)c1OCCCNC1CCCC1 do in these assays?
HP1b chromo inh: 8%; Six1-Eya2 blk: 9; JMJD2A Tudor: 50µM*; BAZ2B inh: inconclusive

Results for COc1ccc(C)cc1-n1cnc2cc(C(=O)NC3CCCCCC3)ccc21 ?
HP1b chromo inh: 11%; JMJD2A Tudor: inconclusive; G9a block: -38%[59 µM]; BAZ2B inh: -18%

How did Cc1cc(C)cc(N2C(=O)C=CC2=O)c1 do in these assays?
HP1b chromo inh: 13µM*; CtBP-E1A blk: 0; Six1-Eya2 blk: -3; JMJD2A Tudor: 20µM*

Results for Cc1ccc(N/N=C2\CS(=O)(=O)N(C)c3ccsc32)cc1 ?
HP1b chromo inh: -5%; CtBP-E1A blk: -6; Six1-Eya2 blk: 4; JMJD2A Tudor: -27%; G9a block: 45µM*; BAZ2B inh: inconclusive

Results for COc1ccc2nc(-c3ccco3)c(-c3ccco3)nc2c1 ?
HP1b chromo inh: -19%; CtBP-E1A blk: -2; Six1-Eya2 blk: -1; JMJD2A Tudor: inconclusive; G9a block: inconclusive; BAZ2B inh: 50µM*

What do the screens show for `CCCC(=O)Nc1ccc(N2CCCCC2)cc1`?
HP1b chromo inh: -5%; CtBP-E1A blk: 2; Six1-Eya2 blk: 12; JMJD2A Tudor: -8%[11.4 µM]; G9a block: inconclusive; BAZ2B inh: -12%

Results for O=c1[nH]ncn1-c1ccccc1C(F)(F)F ?
HP1b chromo inh: 11%; CtBP-E1A blk: -9; Six1-Eya2 blk: 5; JMJD2A Tudor: -12%; G9a block: 10%[59 µM]; BAZ2B inh: 11%

What do the screens show for `COc1cccc(CNC(=O)[C@@H]2CCCN2C(=O)[C@H]2CCCCN2C(=O)c2cccc(Cl)c2)c1`?
CtBP-E1A blk: 5; Six1-Eya2 blk: 1

Results for COc1ccc(CCNC(=O)C2CCCN2S(=O)(=O)c2ccc(F)cc2)cc1OC (stereo unspecified) ?
HP1b chromo inh: 18%; CtBP-E1A blk: -14; Six1-Eya2 blk: -9; JMJD2A Tudor: -6%; G9a block: -2%[12.7 µM]; BAZ2B inh: -4%

Assay outcomes: PubChem BioAssay, National Center for Advancing Translational Sciences (NCATS)
